Results on 1 compound are retold here after the supplement of paper PMC12067093, “Discovery and optimisation of a covalent ligand for TRIM25 and its application to targeted protein ubiquitination” (Chemical Science, 2025).

Assay [1] addresses SARS_P49591_431_VEFVHMLNATMCATTR (UniProt P49591). The assay can be described thus: probe-labelled cysteine peptide fold change vs DMSO (competition) (log2 fold change); higher = less target engagement (more negative = stronger competition). To be noted: THP-1, incubation time: 4 h.
The target of assay [2] is SLFN11_Q7Z7L1_842_VVQLSDACDMLGDHIVLDSVRR (UniProt Q7Z7L1). Described as above. To be noted: THP-1, incubation time: 4 h.
Sequence of UniProt Q7Z7L1 (Q7Z7L1 whole entry, looked up): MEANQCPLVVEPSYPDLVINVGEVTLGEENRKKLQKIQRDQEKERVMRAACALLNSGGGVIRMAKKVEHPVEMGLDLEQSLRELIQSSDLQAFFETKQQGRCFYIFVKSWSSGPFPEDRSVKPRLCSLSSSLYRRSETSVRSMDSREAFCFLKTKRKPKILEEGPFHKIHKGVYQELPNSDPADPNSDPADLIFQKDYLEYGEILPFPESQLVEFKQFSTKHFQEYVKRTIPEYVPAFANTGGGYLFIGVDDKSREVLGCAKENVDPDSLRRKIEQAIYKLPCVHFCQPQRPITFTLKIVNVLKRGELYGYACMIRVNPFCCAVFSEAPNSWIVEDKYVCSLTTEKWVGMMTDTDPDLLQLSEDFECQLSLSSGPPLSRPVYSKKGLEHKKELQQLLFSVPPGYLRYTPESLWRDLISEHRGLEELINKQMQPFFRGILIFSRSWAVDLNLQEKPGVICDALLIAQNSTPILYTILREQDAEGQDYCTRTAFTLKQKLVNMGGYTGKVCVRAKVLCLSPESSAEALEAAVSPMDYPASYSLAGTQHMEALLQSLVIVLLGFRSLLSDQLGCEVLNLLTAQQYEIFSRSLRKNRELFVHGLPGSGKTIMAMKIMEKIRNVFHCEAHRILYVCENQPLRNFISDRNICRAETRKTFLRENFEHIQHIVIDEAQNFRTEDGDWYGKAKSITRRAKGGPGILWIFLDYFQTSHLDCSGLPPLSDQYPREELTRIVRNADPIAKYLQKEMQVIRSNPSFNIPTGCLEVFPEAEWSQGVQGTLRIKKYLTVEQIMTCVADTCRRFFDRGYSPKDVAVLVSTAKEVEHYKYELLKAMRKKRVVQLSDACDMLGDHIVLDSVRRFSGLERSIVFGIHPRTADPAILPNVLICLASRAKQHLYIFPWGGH

About 21,000 targets were measured; listed, in parts, are those with the largest changes and a random draw of the rest.
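Also: competitive chemoproteomic profiling in live THP-1 cells with an iodoacetamide desthiobiotin (IA-DTB) probe, comparing probe-labelled peptide intensities in compound-treated cells against DMSO-treated controls.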

Sequence of UniProt P49591 (P49591 whole entry, looked up): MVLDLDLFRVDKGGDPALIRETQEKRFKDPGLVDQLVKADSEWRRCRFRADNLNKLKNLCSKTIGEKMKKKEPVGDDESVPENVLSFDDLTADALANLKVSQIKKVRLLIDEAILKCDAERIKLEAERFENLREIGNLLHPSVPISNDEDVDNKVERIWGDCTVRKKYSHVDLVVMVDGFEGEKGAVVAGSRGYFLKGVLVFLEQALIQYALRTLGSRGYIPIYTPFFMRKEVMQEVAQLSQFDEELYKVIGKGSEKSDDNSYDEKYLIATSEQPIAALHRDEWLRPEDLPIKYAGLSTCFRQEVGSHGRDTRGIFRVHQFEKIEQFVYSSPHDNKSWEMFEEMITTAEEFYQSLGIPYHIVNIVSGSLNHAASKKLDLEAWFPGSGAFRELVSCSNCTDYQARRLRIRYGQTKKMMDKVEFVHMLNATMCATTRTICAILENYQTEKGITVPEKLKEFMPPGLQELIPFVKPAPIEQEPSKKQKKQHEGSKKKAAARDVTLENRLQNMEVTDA

Turning to `CC1Cc2ccccc2N1C(=O)C1CCCN(C(=O)CCl)C1` (mixture of isomers) [TRIM25 ligand 11 (diastereomer mixture)], the “probe-labelled cysteine peptide fold change” value in assay [1] (10 µM) was determined as 0.102; in assay [1] (50 µM), 0.113; in assay [2] (10 µM) it was 0.174; in assay [2] (50 µM), 0.0323.
